SMILES strings stand for the structures. The campaign covered roughly 16,000 compounds. About 5,800 (36%) were called active. Inconclusive results (about 23%) are left out. The call rests on the fitted dose curve; in most records, active means well fitted curve in the direction sought with a large enough effect; inconclusive means small, poorly fitted or top-dose-only effect, or effect the other way; inactive means no such curve, though single readings can be large or run the other way. Some of the results follow.
On the % scale 0 is the no-effect control and ±100 the full control effect.

Chain of Cytochrome P450 2C19 (Homo sapiens) (P33261 whole entry, looked up): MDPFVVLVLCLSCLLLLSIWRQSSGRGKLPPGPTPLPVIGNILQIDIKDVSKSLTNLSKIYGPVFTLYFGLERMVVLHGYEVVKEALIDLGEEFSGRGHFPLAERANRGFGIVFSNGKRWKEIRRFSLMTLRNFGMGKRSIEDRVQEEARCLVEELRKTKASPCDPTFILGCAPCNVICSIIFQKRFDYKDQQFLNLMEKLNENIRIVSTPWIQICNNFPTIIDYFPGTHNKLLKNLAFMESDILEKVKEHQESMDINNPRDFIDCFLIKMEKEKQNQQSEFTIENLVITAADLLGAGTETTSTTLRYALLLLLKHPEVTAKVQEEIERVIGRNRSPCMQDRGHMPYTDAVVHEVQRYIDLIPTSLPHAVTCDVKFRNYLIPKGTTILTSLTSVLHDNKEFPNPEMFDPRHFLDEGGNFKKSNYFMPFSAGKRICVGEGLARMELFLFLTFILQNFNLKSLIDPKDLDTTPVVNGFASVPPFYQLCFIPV

The test has as its target Cytochrome P450 2C19 (Homo sapiens) (UniProt P33261). The experiment in a line: Cytochrome panel assay with activity outcomes. The following applies: recombinant CYP, pro-luciferin dealkylation, luminescence, p450-cyp2c19; series mostly up to 57.1 µM.
For the compound `CC(C)N(Cc1ccccc1)S(=O)(=O)c1n[nH]c(C(C)(C)C)n1`, the activity, negative = inhibition was -40.1% [at 11.4 µM] (inactive).
On to `CCC(=O)Nc1cccc(NC(=O)CSc2nnnn2Cc2ccccc2)c1`, for which the AC50 was 10 µM (active).
Take `CN(C)CCNS(=O)(=O)N(C)C`: the activity, negative = inhibition is 0.116% [at 11.4 µM] (inactive).
As to `CCc1cc(C(c2ccccc2OC)N2CCOCC2)c(NC(=O)c2ccccc2)s1` (configuration not stated), the half-maximal activity concentration (AC50) is 11.2 µM (active).
The same measure, in the same setting: for `CS(=O)(=O)Nc1cccc(-c2ccc3ncnc(NC4CCNCC4)c3c2)c1` the value was “inactive”; for `O=C(Nc1cccc2ccccc12)/C(=C/c1ccc([N+](=O)[O-])cc1)NC(=O)c1ccccc1`, 7.94 µM (active).
Regarding `COc1ccc(C(=O)N2CCC3(CC2)CCN(c2ncccn2)CC3)cc1`, the AC50 result was “inactive”.
Still for that read-out and setting: to `Cc1ccccc1Oc1ncnc2oc(-c3ccccc3)cc12` belongs 3.98 µM (active); to `COCCNC(=O)c1ccc2c(c1)nc(C)n2-c1cc(OC)c(OC)c(OC)c1`, “inactive”; to `Cc1cccc(NCCNc2cccc(C)c2)c1`, 2.82 µM (active).
`COc1ccc2cc3cc(C(=O)NCc4ccccn4)oc3nc2c1`: the AC50 result was “inactive”.
With `C=CCn1c(Cc2c[nH]c3ccccc23)nnc1SCC(=O)NCc1ccccc1`, the half-maximal activity concentration (AC50) was 25.1 µM (active).
In the case of `CCC(=O)Nc1nnc(C(C)(C)C)s1`, the AC50 entry was “inactive”.
Regarding `CCCNC(=O)OC[C@@H]1O[C@H](CCO/N=C(\C)CCN2CCCc3nc(C)c(C)cc32)C=C[C@@H]1Oc1ccc(OC)cc1`, the activity, negative = inhibition was -43.5% [at 11.4 µM] (inactive).
For `CN[C@@H]1[C@H](O[C@H]2[C@@H](O[C@@H]3[C@@H](O)[C@@H](O)[C@@H](N=C(N)N)[C@@H](O)[C@@H]3N=C(N)N)O[C@@H](C)[C@]2(O)CO)O[C@H](CO)[C@@H](O)[C@@H]1O`, the activity, negative = inhibition is 18.4% [at 25.6 µM] (inactive).
For `COc1ccc(-c2nc3cnc(OC)nc3n(C)c2=O)cc1`, the AC50 result is “inactive”.
Still for that read-out and setting: for `C=C1C(=O)O[C@@H]2[C@@H]1CC/C(C)=C\CC[C@@]1(C)O[C@H]21` the value was “inactive”; for `O=C(NCCc1ccccc1)N1c2ccccc2Sc2ccccc21`, 2.82 µM (active).
As for `CC1(C)S[C@@H]2[C@H](NC(=O)[C@H](C(=O)O)c3ccsc3)C(=O)N2[C@H]1C(=O)O`, the activity, negative = inhibition is -38.5% [at 25.6 µM] (inactive).
Regarding `CCNc1ncc2nc(-c3cn(C)c4ccccc34)c(=O)n(Cc3cccc(OC)c3)c2n1`, the AC50 result was “inactive”.
Turning to `O=C(O)[C@@H](O)[C@@H](O)[C@H](O)[C@H](O)CO`, the activity, negative = inhibition was 2.53% [at 11.4 µM] (inactive).
Take `Cc1ccc(N2CC(C(=O)Nc3cc(C)on3)CC2=O)cc1` (configuration not stated): the AC50 is 5.62 µM (active).
`CC(C)OC(=O)c1cc2c(ccn2C)n1CC(=O)N1CCC(Cc2ccccc2)CC1`: the concentration at half-maximal activity (AC50) is 14.1 µM (active).
On the same count and under the same terms, for `CCc1c(C(=O)NCc2ccc3c(c2)OCO3)[nH]c(C)c1C(C)=O` the value was 7.08 µM (active).
Take `COc1cccc(NC(=O)C2c3cc(OC)c(OC)cc3C(=O)N(C)C2c2cccnc2)c1` (configuration not stated): the AC50 result is “inactive”.
For the compound `CCOC(=O)N1CCN(C(=O)CSCc2nc(-c3ccccc3F)oc2C)CC1`, the AC50 was 31.6 µM (active).
With `Cc1nn(CC(O)COc2ccc3c(c2)CCC3)c(C)c1Br` (configuration not stated), the AC50 is 2 µM (active).
On the same count and under the same terms, to `Cc1cnc(CNc2cc(-c3cccnc3)ncn2)cn1` belongs “inactive”; to `O=C1c2ccccc2NC(c2ccc(Cl)cc2Cl)N1O` (configuration not stated), 5.62 µM (active).
With `CCN(CC)CCOC(=O)c1ccc(N)cc1`, the AC50 entry is “inactive”.
The same measure, in the same setting: for `Cc1ccc(NC(=O)/C(=C\c2ccc3c(c2)OCO3)NC(=O)c2ccco2)cc1` the value was “inactive”; for `COc1ccc(CN(CCN(C)C)c2ccccn2)cc1`, “inactive”.
Same read-out and setting: to `COc1cccc(/C=N/NC(=O)c2c(-c3ccccc3)noc2C)c1` belongs 2 µM (active).
Consider `Clc1ccccc1-c1ccc2ncnc(NCc3cccnc3)c2c1`, for which the AC50 is 0.01 µM (active).
On the same count and under the same terms, to `Cc1oc(-c2ccccc2Cl)nc1CSCC(=O)NC1CC1` belongs 14.1 µM (active); to `CCNc1ncc2nc(-c3ccc(F)cc3)c(=O)n(C)c2n1`, “inactive”; to `CCOc1cccc2cc(C(N)=O)c(=NCc3ccccc3)oc12`, 10 µM (active).
On the same count and under the same terms, for `COc1ccccc1N1CCN(CCN(C(=O)C2CCCCC2)c2ccccn2)CC1` the value was “inactive”.
The same measure, in the same setting: to `S=C(S)O[C@@H]1C[C@@H]2C[C@H]1[C@@H]1CCC[C@H]21` belongs 15.8 µM (active).
In the case of `C/C(CCN1CCc2nc(-c3ccccc3)c(-c3ccccc3)cc2C1)=N\O[C@@H](C)CN1CCCCc2nc(C)c(C)cc21`, the activity, negative = inhibition is -15.5% [at 11.4 µM] (inactive).
With `CCCCCn1c(CN2CCN(c3cc(Cl)ccc3C)CC2)nc2c1c(=O)[nH]c(=O)n2C`, the concentration at half-maximal activity (AC50) is 3.55 µM (active).
The same measure, in the same setting: to `O=C(COC(=O)c1cccnc1Nc1cccc(C(F)(F)F)c1)NCc1ccc2c(c1)OCO2` belongs 3.55 µM (active).
The same measure, in the same setting: for `Cc1cc(Br)ccc1NC(=O)CCSc1ccccc1` the value was 1.26 µM (active); for `Cc1ccc2cc(C(=O)O)c(C)nc2c1`, “inactive”; for `COc1ccc(C(=O)NCC(c2ccc(F)cc2)N2CCOCC2)cc1S(=O)(=O)N1CCCC1` (configuration not stated), 6.31 µM (active).
On the same count and under the same terms, to `C=CCNCCCCOc1c(Cl)cc(C)cc1Br` belongs 8.91 µM (active); to `CC1=NN(c2ccccc2)C(=O)/C1=C\c1c(C)[nH]n(-c2ccccc2)c1=O`, “inactive”.
As to `CC1(C)CCCN(C(=O)N2c3ccccc3Sc3ccccc32)C1`, the half-maximal activity concentration (AC50) is 0.562 µM (active).
Regarding `O=C(O)C1(C(=O)O)CCN(S(=O)(=O)c2ccccc2)CC1`, the activity, negative = inhibition was 16.2% [at 11.4 µM] (inactive).
For `O=c1oc2c(Cl)cc(Cl)cc2cc1-c1nnc(Nc2ccccc2F)s1`, the AC50 entry is “inactive”.
Take `Cc1c(CCO)c(=O)n(C)n1C(=O)c1ccc(F)cc1`: the AC50 was 17.8 µM (active).
On the same count and under the same terms, for `c1ccc(-c2ccccn2)nc1` the value was “inactive”; for `CN(Cc1ccco1)c1cc(-c2ccccc2C(F)(F)F)ncn1`, 10 µM (active); for `NC(=O)C1(N2CCCCC2)CCN(C(=S)Nc2ccc(Cl)cc2)CC1`, 3.16 µM (active).
Same read-out and setting: to `COc1ccc(O)c(/C=N/NC(=O)CSc2nnc(C)n2-c2ccccc2)c1` belongs “inactive”; to `COc1ccc(CNC(=O)c2csc(Cc3ccc(Cl)cc3)n2)cc1`, 2.51 µM (active).
On the same count and under the same terms, to `Cc1ccc(CNC(=O)C2CC(c3ccccc3[N+](=O)[O-])=NO2)o1` (configuration not stated) belongs 7.94 µM (active); to `CN1CCN(c2ccc([N+](=O)[O-])cc2S(=O)(=O)N2CCOCC2)CC1`, “inactive”; to `Oc1ccc2ccccc2c1Cc1c(O)ccc2ccccc12`, 0.316 µM (active).
For the compound `CNC(=O)c1sc(SC)cc1-c1ccc(Cl)cc1`, the AC50 is 0.0562 µM (active).
Still for that read-out and setting: for `O=C1CC[C@H](N2C(=O)c3ccccc3C2=O)C(=O)N1` the value was “inactive”.
The same measure, in the same setting: for `O=S(=O)(O)C1CCNCC1` the value was “inactive”.
The same measure, in the same setting: for `Cc1ccc(C)c(CN2C(=O)C3CCCN3c3ccc(C#N)cc32)c1` (configuration not stated) the value was 3.16 µM (active); for `CC(C)SC(=N)N`, “inactive”.
As to `Cc1cc(Br)cc(C)c1OCCCCN(C)C`, the AC50 entry is “inactive”.
On the same count and under the same terms, to `Cc1cc2c(ncn2Cc2ccccc2)c([N+](=O)[O-])c1C` belongs 4.47 µM (active); to `COc1ccccc1C(=O)N/C(=C/c1ccc(Br)cc1)C(=O)NCC(=O)O`, 25.1 µM (active); to `Cc1cccc(CNc2ncncc2-c2ccccc2Cl)c1`, 1 µM (active).
Same read-out and setting: to `O=c1c(-c2ccc(Cl)cc2)nc2cnc(N3CCOCC3)nc2n1C1CC1` belongs “inactive”; to `CC(C)=CCc1c2c(c3occ(-c4ccc(O)c(O)c4)c(=O)c3c1O)C=CC(C)(C)O2`, 2 µM (active).
The same measure, in the same setting: for `C#CCN1C(C)=C(C(=O)OC)[C@@H](c2cccc([N+](=O)[O-])c2)C(C(=O)OCC)=C1C` the value was 5.01 µM (active); for `Cc1noc(C)c1CS(=O)(=O)c1ccc(Br)cc1`, 0.282 µM (active).
Regarding `COC(=O)c1[nH]c2cccc(OC)c2c1NC(=O)CN(C)CC1OCCO1`, the AC50 entry was “inactive”.
Turning to `Cc1cc(O)c(C(C)C)cc1CN1CCCCC1`, the activity, negative = inhibition is 32.6% [at 11.4 µM] (inactive).
The same measure, in the same setting: to `CC1(CC(=O)O)O[C@H]2CCCCC[C@H]2O1` (some centres not stated) (tested in a mixture with another compound) belongs 1.88% [at 11.4 µM] (inactive).
`Cc1cc(F)ccc1S(=O)(=O)Nc1ccccc1C(=O)Nc1ccccc1N1CCOCC1`: the concentration at half-maximal activity (AC50) is 1.58 µM (active).
On the same count and under the same terms, for `NC(N)=NN=Cc1c(Cl)cccc1Cl` the value was “inactive”.
In the case of `C/C(=N\NC(=O)Cc1ccc(Cl)cc1)c1ccccn1`, the AC50 was 5.01 µM (active).
Turning to `O=C(Nc1ccccc1)N1CCC2(CCNCC2)CC1`, the AC50 result was “inactive”.
The same measure, in the same setting: to `O=c1c(-c2ccccc2)c(O)c2cccc3c2n1CCC3` belongs “inactive”.
Take `Cc1[nH]nc(-c2ccc(O)cc2O)c1-c1ccc(Cl)cc1`: the AC50 is 0.282 µM (active).
Consider `O=S(=O)(c1ccc(Br)cc1)N1CCN(S(=O)(=O)c2ccc(Br)cc2)CC1`, for which the activity, negative = inhibition is -4.78% [at 11.4 µM] (inactive).
On to `CCOc1ccc(-c2nnc(-c3ccncc3)o2)cc1`, for which the half-maximal activity concentration (AC50) is 0.112 µM (active).
As to `Cn1c(CN2CCCCC2)nc2cc(NC(=O)c3ccc(Cl)cc3)ccc21`, the AC50 was 28.2 µM (active).
Regarding `COc1cc(C2C(C#N)=C(N)N(Nc3ccccc3)C3=C2C(=O)CC(C)(C)C3)ccc1OCc1cccc(F)c1` (configuration not stated), the AC50 is 7.08 µM (active).
On the same count and under the same terms, for `CC1(C)Oc2ccc(C#N)cc2[C@H](N2CCCC2=O)[C@H]1O` the value was “inactive”; for `COc1cccc(-c2csc(N3CCN(CC(=O)NNC(=O)c4ccc(Cl)cc4)CC3)n2)c1`, 1.26 µM (active); for `Cc1ccc(NNS(=O)(=O)c2ccc(C)cc2)cc1`, 7.08 µM (active).
On the same count and under the same terms, for `CN[C@H]1[C@@H](O[C@@H]2[C@H](O[C@@H]3[C@@H](O)[C@@H](O)[C@@H](N=C(N)N)[C@@H](O)[C@@H]3N=C(N)N)O[C@H](C)[C@@]2(O)C=O)O[C@@H](CO)[C@@H](O)[C@H]1O` the value was “inactive”.
Regarding `CCN[C@@H]1C[C@H](C)S(=O)(=O)c2sc(S(N)(=O)=O)cc21`, the AC50 entry is “inactive”.
On the same count and under the same terms, to `O=C(COc1ccc2ccccc2c1)Nc1ccc(Cc2ccncc2)cc1` belongs 0.178 µM (active); to `CN(C)c1ccc(-c2nc3n(n2)C(c2cccnc2)C2=C(CC(C)(C)CC2=O)N3)cc1` (configuration not stated), 14.1 µM (active).
With `C[C@@H]1CCc2cc(F)cc3c(=O)c(C(=O)O)cn1c23`, the AC50 entry was “inactive”.
Same read-out and setting: for `O=c1cnc2cnc(Oc3ccccc3)nc2n1CCc1ccccc1` the value was 6.31 µM (active); for `CC(C)C[C@H](NC(=O)[C@@H](O)[C@@H](N)Cc1ccccc1)C(=O)O`, “inactive”; for `CC1CCN(CC[C@@H]2CCCN2S(=O)(=O)c2cccc(O)c2)CC1`, “inactive”.
Still for that read-out and setting: to `Clc1ccccc1NN(Cc1ccccn1)c1ccccc1Cl` belongs 3.98 µM (active).

The values are drawn from PubChem BioAssay AID1851 (National Center for Advancing Translational Sciences (NCATS), 2009).
